± gives the standard deviation of the averaged measurements.
Test system: FaDu
Assay: mitochondrial oxygen consumption rate normalised to cell number, Z score vs plate DMSO wells; higher = higher oxygen consumption (negative = OCR reduction)
Conditions: treatment time 24 h, assay medium: 5 mM glucose, 5 mM pyruvate, 4 mM glutamine
Procedure: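 Secondary screen: FaDu cells were incubated 24 h with the top 130 primary hits at 0.08, 0.4, 2 or 10 uM. Mitochondrial-specific OCR (basal minus antimycin A) was measured on a Seahorse XF96 in medium with 5 mM glucose, 5 mM pyruvate and 4 mM glutamine and normalised to Hoechst cell number. OCR score = (OCR - mean of plate DMSO wells) / SD of plate DMSO wells. Three repeats.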
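Also: compound exposure in DMEM (4 mM L-glutamine, 5 mM glucose), antimycin A injected at 2 µM after the basal reading and its residual OCR subtracted from basal.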

Compound	mitochondrial oxygen consumption rate normalised (0.08 µM)	mitochondrial oxygen consumption rate normalised (0.4 µM)	mitochondrial oxygen consumption rate normalised (10 µM)	mitochondrial oxygen consumption rate normalised (2 µM)
CC[C@@]1(O)C(=O)OCc2c1cc1n(c2=O)Cc2cc3c(CN(C)C)c(O)ccc3nc2-1 [Topotecan]	-0.916 ± 1.4	0.308 ± 0.26	0.664 ± 1.4	
COc1cc(O)c(C(=O)c2ccccc2)cc1S(=O)(=O)O	0.104 ± 1.6	1.17 ± 0.81	-1.77 ± 1	-0.346 ± 2.5
CCc1cc(Cl)c(OC)c(C(=O)NC[C@@H]2CCCN2CC)c1O	0.346 ± 0.99	1.18 ± 0.45	0.556 ± 2.2	0.712 ± 2.1
Nc1ccc2cc3ccc(N)cc3nc2c1	0.988 ± 0.79	1.43 ± 0.73	-6.68 ± 1.4	-2.56 ± 1.5
Nc1nc2[nH]cnc2c(=S)[nH]1	-1.04 ± 1.9	-0.865 ± 0.14	-5.01 ± 1.4	-5.57 ± 0.33
CCCCCCCCCCCCCCCCCCCCCCO	0.402 ± 1.5	0.592 ± 1.3	-0.999 ± 1.9	0.538 ± 0.35
COc1cccc2c1C(=O)c1c(O)c3c(c(O)c1C2=O)C[C@@](O)(C(C)=O)C[C@@H]3O[C@H]1C[C@H](N)[C@H](O)[C@H](C)O1	1.45 ± 1.5	-2.21 ± 0.4		-6.3 ± 0.54
Clc1ccc(COC(Cn2ccnc2)c2ccc(Cl)cc2Cl)cc1 (configuration not stated)	0.524 ± 0.89	0.994 ± 1.6	-4.62 ± 1.4	0.111 ± 1.5
CNC(=O)c1cc(Oc2ccc(NC(=O)Nc3ccc(Cl)c(C(F)(F)F)c3)cc2)ccn1	-1.33 ± 0.69	-0.411 ± 0.42	-12.1 ± 0.9	-1.86 ± 0.2
CCCCC(CC)CN=C(N)N=C(N)NCCCCCCNC(N)=NC(N)=NCC(CC)CCCC (configuration not stated)	-1.69 ± 0.36	1.12 ± 0.29	-10.4 ± 0.54	-0.611 ± 2
CCCCCCCCCCCCCCCC[N+](C)(C)CCN(Cc1ccc(OC)cc1)c1ncccn1	0.201 ± 1.1	1.55 ± 0.82	-5.99 ± 0.8	0.248 ± 1.4
CCN(CC)CCCC(C)Nc1c2ccc(Cl)cc2nc2ccc(OC)cc12 (configuration not stated)	-0.58 ± 1.2	0.524 ± 1.1		-2.47 ± 1.1
CN(C)c1ccc2nc3ccc(=[N+](C)C)cc-3sc2c1	0.933 ± 1.1	1.47 ± 0.68	-2.94 ± 3.9	-2.4 ± 1.5
CCCCCCCCCCCCCCCC[N+](C)(C)C	0.46 ± 0.86	-0.326 ± 1		-10.1 ± 0.48
NS(=O)(=O)c1cc2c(cc1Cl)N=CNS2(=O)=O	-0.245 ± 2.1	0.722 ± 0.73	0.507 ± 1.1	0.0559 ± 1.2
Oc1c(Cl)cc(Cl)c(Cl)c1Cc1c(O)c(Cl)cc(Cl)c1Cl	-0.831 ± 1.9	1.92 ± 0.93	-13.3 ± 0.45	-2.48 ± 0.61
Cc1c2oc3c(C)ccc(C(=O)N[C@@H]4C(=O)N[C@H](C(C)C)C(=O)N5CCC[C@H]5C(=O)N(C)CC(=O)N(C)[C@@H](C(C)C)C(=O)O[C@@H]4C)c3nc-2c(C(=O)N[C@@H]2C(=O)N[C@H](C(C)C)C(=O)N3CCC[C@H]3C(=O)N(C)CC(=O)N(C)[C@@H](C(C)C)C(=O)O[C@@H]2C)c(N)c1=O	-3.2 ± 1.3	-7.48 ± 0.36		-9.57 ± 0.5
c1ccc2c(c1)CCCC2C1=NCCN1 (configuration not stated)	-1.42 ± 2.7	-0.536 ± 1.1	-0.259 ± 1	-0.793 ± 1
COc1cc([C@@H]2c3cc4c(cc3[C@@H](O[C@@H]3O[C@@H]5CO[C@@H](c6cccs6)O[C@H]5[C@H](O)[C@H]3O)[C@H]3COC(=O)[C@H]23)OCO4)cc(OC)c1O				-7.82 ± 1.4
CCOc1ccc2nc3cc(N)ccc3c(N)c2c1	-0.404 ± 1.3	0.17 ± 0.56	-6.87 ± 0.83	-3.32 ± 0.28
CN(C)C(=O)C(CCN1CCC(O)(c2ccc(Cl)cc2)CC1)(c1ccccc1)c1ccccc1	0.831 ± 1.1	0.616 ± 1.4	-0.932 ± 1.7	0.593 ± 1.7
COc1ccc(C[C@H](N)C(=O)N[C@H]2[C@@H](O)[C@H](n3cnc4c(N(C)C)ncnc43)O[C@@H]2CO)cc1	-1.29 ± 1.7	-0.131 ± 0.75		-3.4 ± 2.1
CC[C@@]1(O)C(=O)OCc2c1cc1n(c2=O)Cc2cc3c(CN(C)C)c(O)ccc3nc2-1				-1.46 ± 1.6
COc1cc(NS(C)(=O)=O)ccc1Nc1c2ccccc2nc2ccccc12	-0.738 ± 1.7	1.51 ± 1.1	-5.19 ± 1.7	-1.58 ± 0.81
CC(COc1ccccc1)NC(C)C(O)c1ccc(O)cc1 (configuration not stated)	0.276 ± 1.4	1.57 ± 0.3	0.099 ± 1	0.21 ± 1.1
CN(C)c1ccc(C(=C2C=CC(=[N+](C)C)C=C2)c2ccc(N(C)C)cc2)cc1	-0.504 ± 1.3	-6.33 ± 1.1		-13.3 ± 0.17
CC(=O)Oc1ccccc1C(=O)Nc1ncc([N+](=O)[O-])s1	0.233 ± 1.2	1.38 ± 0.59	1.49 ± 1.2	1.82 ± 0.7
N=C(NCCCCCCNC(=N)NC(=N)Nc1ccc(Cl)cc1)NC(=N)Nc1ccc(Cl)cc1	0.00962 ± 0.9	1.64 ± 0.46	-7.98 ± 0.44	-0.184 ± 0.7

Compound	mitochondrial oxygen consumption rate normalised (0.08 µM)	mitochondrial oxygen consumption rate normalised (0.4 µM)	mitochondrial oxygen consumption rate normalised (10 µM)	mitochondrial oxygen consumption rate normalised (2 µM)
CCCCCCCCCc1ccc(OCCOCCOCCOCCOCCOCCOCCOCCOCCO)cc1	0.0515 ± 1	0.101 ± 0.62	-7.69 ± 0.55	-3.38 ± 0.78
Oc1c(Br)cc(Br)c2cccnc12	0.816 ± 1.4	1.29 ± 1	-3.74 ± 2	-0.243 ± 2.5
C[n+]1cc2c3c(ccc2c2ccc4cc5c(cc4c21)OCO5)OCO3	0.385 ± 0.96	0.59 ± 0.68	-3.47 ± 3.3	-0.66 ± 2.1
CO[C@H](C(=O)[C@@H](O)[C@@H](C)O)[C@@H]1Cc2cc3cc(O[C@H]4C[C@@H](O[C@@H]5C[C@@H](O)[C@H](O)[C@@H](C)O5)[C@H](O)[C@@H](C)O4)c(C)c(O)c3c(O)c2C(=O)[C@H]1O[C@H]1C[C@@H](O[C@@H]2C[C@@H](O)[C@@H](O[C@@H]3C[C@](C)(O)[C@H](O)[C@@H](C)O3)[C@@H](C)O2)[C@H](O)[C@@H](C)O1	-4.64 ± 1.4	-7.12 ± 0.33	-8.14 ± 0.52	-7.79 ± 0.54
CC(C)OC(=O)C(C)(C)Oc1ccc(C(=O)c2ccc(Cl)cc2)cc1	-0.014 ± 0.66	1.08 ± 0.7	-2.82 ± 2.6	0.455 ± 1.1
CCN(CC)CCCC(C)Nc1ccnc2cc(Cl)ccc12 (configuration not stated)	0.223 ± 1.1	1.56 ± 0.35	0.482 ± 1.1	-0.792 ± 0.8
CCCCCCc1ccc(O)cc1O.Nc1c2ccccc2nc2ccccc12	-0.393 ± 1.3	-0.59 ± 2.2	-6.38 ± 0.68	-2.14 ± 1.1
CO[C@@]12[C@H](COC(N)=O)C3=C(C(=O)C(C)=C(N)C3=O)N1C[C@@H]1N[C@@H]12	-0.603 ± 0.39	1.96 ± 0.85	-3.99 ± 1.3	-1.73 ± 1.2
C#C[C@]1(O)CC[C@H]2[C@@H]3CCC4=CC(=O)CC[C@@H]4[C@H]3CC[C@@]21CC	0.538 ± 0.4	1.49 ± 0.65	1.62 ± 1.1	1.15 ± 0.96
CC[n+]1c(-c2ccccc2)c2cc(N)ccc2c2ccc(N)cc21	-0.559 ± 1.1	-1.04 ± 0.79	-6.28 ± 1.8	-3.43 ± 2.4
C=CCOC(Cn1ccnc1)c1ccc(Cl)cc1Cl (configuration not stated)	-0.655 ± 2.4	0.416 ± 2.9	-0.245 ± 0.57	-0.3 ± 1.2
CC(C)(C)CC(C)(C)c1ccc(OCCOCC[N+](C)(C)Cc2ccccc2)cc1	-0.0571 ± 1.2	0.0149 ± 0.7	-13 ± 0.41	-6.66 ± 0.41
O=c1cc[nH]c(=S)[nH]1	-0.646 ± 1.9	1.11 ± 0.98	0.14 ± 2.1	-0.279 ± 2.5
Cc1cc(C(C)(C)CC(C)(C)C)ccc1OCCOCC[N+](C)(C)Cc1ccccc1	-1.05 ± 0.63	0.588 ± 0.44	-12.6 ± 0.23	-5.29 ± 1.2
Cc1cc(/C=C/c2ccc3cc(N(C)C)ccc3[n+]2C)c(C)n1-c1ccccc1	-1.73 ± 1	-11.7 ± 0.64	< -13.8	-13.47 ± 0.04
COc1ccc2c(c1)c(CC(=O)O)c(C)n2C(=O)c1ccc(Cl)cc1	-1.16 ± 1.6	-0.0955 ± 0.33	-0.792 ± 1.6	0.286 ± 1.6
O=[N+]([O-])c1ccc(O)c2ncccc12	0.333 ± 0.4	1.67 ± 1.1	-3.63 ± 2.5	-0.415 ± 1.2
Cc1cc(=O)[nH]c(=S)[nH]1	-1.18 ± 0.93	-0.337 ± 0.83	0.503 ± 0.66	-1.08 ± 0.99
C=CC1=C(C)c2cc3[nH]c(cc4nc(cc5[nH]c(cc1n2)c(C)c5CCC(=O)O)C(CCC(=O)O)=C4C)c(C)c3C=C	0.0776 ± 2.3	1.29 ± 2	-1.43 ± 1.3	0.447 ± 0.95
Nc1nc(Cl)nc2c1ncn2[C@H]1C[C@H](O)[C@@H](CO)O1 [Cladribine]	0.0971 ± 0.62	1.11 ± 0.78	-0.553 ± 2.5	0.797 ± 2
O=C1C(O)=C([C@H]2CC[C@H](c3ccc(Cl)cc3)CC2)C(=O)c2ccccc21	-0.607 ± 2.4	1.63 ± 1.6	-3.55 ± 2.2	-0.111 ± 2.5
CCCCCCCCNC(C)C(O)c1ccc(SC(C)C)cc1 (configuration not stated)	0.0353 ± 1.1	-0.376 ± 0.59	-7.88 ± 0.64	0.293 ± 1.8
CN(C)CCCN1c2ccccc2CCc2ccccc21	-0.638 ± 1.5	-0.388 ± 0.95	-0.576 ± 1.4	-0.981 ± 1.9
CCCCC(CC)CN1CN(CC(CC)CCCC)CC(C)(N)C1 (configuration not stated)	1.53 ± 1.5	0.568 ± 0.56	-5.24 ± 1.7	0.773 ± 1.7
C[C@]12CC[C@@H]3c4ccc(O)cc4CC[C@H]3[C@@H]1CC[C@@H]2OC(=O)CCC1CCCC1	0.0173 ± 1.4	0.582 ± 0.51	-0.125 ± 1.5	0.375 ± 0.83
O=C(O)c1cc(/N=N/c2ccc(O)c(C(=O)O)c2)ccc1O	0.0704 ± 1.6	0.359 ± 0.82	-0.951 ± 2.1	-0.373 ± 1.2
CCCCCC(=O)O[C@]1(C(C)=O)CC[C@H]2[C@@H]3CCC4=CC(=O)CC[C@]4(C)[C@H]3CC[C@@]21C	0.448 ± 1.4	0.998 ± 0.5	-3.48 ± 1.8	0.00301 ± 1.9

Source: the supplement of paper PMC4962491
